What is called AC50 is the concentration at which the activity in the assay is half-maximal.

Results filed as inconclusive are left out. Activity calls are given as the source filed them. How the source made its calls: active means hit-call score of the fitted dose curve at least 0.9, where 1 is the maximum; inconclusive means response in the unintended direction; inactive means score below 0.9.

In PubChem BioAssay (EPA / NIEHS) one finds AC50 and outcome data, which are given here for 20 compounds.

Assay [1] deals with rabbit Platelet Activating Factor Receptor (PAF), gene 100354046. In words: NVS_GPCR_rabPAF: NovaScreen (NVS) G Protein-Coupled Receptor Assay for rabbit Platelet Activating Factor Receptor (PAF) (AID 2283287). In a few lines:
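Rabbit platelet membrane preparation; radioligand displacement read by filter-based scintillation counting 1 h after dosing, loss of signal versus DMSO. Primary screen in duplicate at 25 uM, actives followed up in concentration series.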

For assay [2], the target named is human Neurokinin, NK2 Receptor, TACR2 (gene 6865) (UniProt P21452). In words: NVS_GPCR_hNK2: NovaScreen (NVS) G Protein-Coupled Receptor Assay for human Neurokinin, NK2 Receptor (AID 2283278).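 Further: actives reduce bound radioligand signal relative to DMSO baseline.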 In a few lines:
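CHO-derived membrane protein, radioligand displacement, filter scintillation read at 4 h post-dose. Single-point 25 uM in duplicate, then concentration series for actives; DMSO as negative control.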

Assay [3] concerns the target human Opioid Receptor Mu (Opiate Mu), OPRM1 (gene 4988) (UniProt P35372). In words: NVS_GPCR_hOpiate_mu: NovaScreen (NVS) G Protein-Coupled Receptor Assay for human Opioid Receptor Mu (Opiate Mu) (AID 2283290).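 Further: hits lower bound tracer signal versus DMSO meaning displacement of the ligand.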 The method in brief:
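Cell-free radioligand binding to membranes from CHO cells expressing the receptor; bound tracer measured by filter-based scintillation counting 2.5 hours after dosing. Loss of signal versus DMSO baseline reflects displacement; primary screen at 25 uM in duplicate, actives followed up in concentration series.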

The target in assay [4] is rat Adrenergic, Alpha 1, Non-selective Receptor (Adra1), Adra1a (gene 29412) (UniProt P43140). In words: NVS_GPCR_rAdra1_NonSelective: NovaScreen (NVS) G Protein-Coupled Receptor Assay for rat Adrenergic, Alpha 1, Non-selective Receptor (Adra1) (AID 2283289). The method in brief: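 Rat forebrain membranes; radioligand displacement read by filter-based scintillation counting 1 h after dosing. Primary screen in duplicate at 25 uM; hits (e.g. ≥30% inhibition) rerun as concentration–response to 50 uM max. Fitted versus DMSO.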

Assay [5] concerns the target rat Adrenergic, Alpha 1A Receptor (Adra1A), Adra1a (gene 29412) (UniProt P43140). In words: NVS_GPCR_rAdra1A: NovaScreen (NVS) G Protein-Coupled Receptor Assay for rat Adrenergic, Alpha 1A Receptor (Adra1A) (AID 2283296). In a few lines: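 Rat cortical membranes pretreated with chlorethyl clonidine; competitive radioligand displacement, 1 h. Filter-based scintillation counting. Primary screen in duplicate at 25 uM, actives followed in concentration series.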

Assay [6] concerns the target human Neuropeptide Receptor Y1 (NPY1), NPY1R (gene 4886) (UniProt P25929). In words: NVS_GPCR_hNPY1: NovaScreen (NVS) G Protein-Coupled Receptor Assay for human Neuropeptide Receptor Y1 (NPY1) (AID 2283276). The method in brief:
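Cell-free radioligand binding using receptor extracted from SK-N-MC cells, 1 h incubation, filter-based scintillation counting. Primary screen single concentration 25 uM in duplicate; actives followed in concentration series. Loss of bound signal scored versus DMSO.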

Assay [7] has as its target human Thromboxane A2 Receptor (TXA2), TBXA2R (gene 6915) (UniProt P21731). In words: NVS_GPCR_hTXA2: NovaScreen (NVS) G Protein-Coupled Receptor Assay for human Thromboxane A2 Receptor (TXA2) (AID 2283282).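 Further: actives reduce bound radioligand signal relative to DMSO baseline.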 The method in brief:
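Biochem binding, human platelets, cell-free; competitive radioligand displacement; 1 h; filter radiodetection. 25 uM duplicate primary, conc. series secondary; DMSO neg. ctrl.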

Assay [8] deals with rat Serotonin, 5-Hydroxytryptamine Receptor 1 (5HT1), Non-Selective Binding, Htr1a (gene 24473) (UniProt P19327). In words: NVS_GPCR_r5HT1_NonSelective: NovaScreen (NVS) G Protein-Coupled Receptor Assay for rat Serotonin, 5-Hydroxytryptamine Receptor 1 (5HT1), Non-Selective Binding (AID 2283286). In a few lines:
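Rat cortical membranes, radioligand displacement, 1 h incubation, read by filter scintillation. Primary screen in duplicate at 25 uM. Hits (e.g. ≥30% inhibition) went to concentration-response up to 50 uM, fitted as loss of binding versus DMSO.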

Assay [9] concerns 5-hydroxytryptamine receptor 2C (pig). In words: NVS_GPCR_p5HT2C: NovaScreen (NVS) G Protein-Coupled Receptor Assay for pig Serotonin, 5-Hydroxytryptamine Receptor 2C (5HT2C) (AID 2283288). In a few lines: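 Pig choroid plexus membranes; radioligand competitive binding, filter-based scintillation counting, read 1 h after dosing. Primary screen in duplicate at 25 uM; actives then run as concentration series; loss of signal versus DMSO baseline.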

Assay [10] addresses rat Serotonin, 5-Hydroxytryptamine Receptor (5HT), Non-Selective Binding, Htr1a (gene 24473) (UniProt P19327). In words: NVS_GPCR_r5HT_NonSelective: NovaScreen (NVS) G Protein-Coupled Receptor Assay for rat Serotonin, 5-Hydroxytryptamine Receptor (5HT), Non-Selective Binding (AID 2283295). The method in brief: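 Radioligand displacement on rat cortical membranes, 1 h incubation, filter-based scintillation counting. Primary duplicates at 25 uM, actives retested in concentration series; loss of signal fitted against DMSO as baseline.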

The target of assay [11] is human Neurotensin Receptor (NTS), NTSR1 (gene 4923) (UniProt P30989). In words: NVS_GPCR_hNTS: NovaScreen (NVS) G Protein-Coupled Receptor Assay for human Neurotensin Receptor (NTS) (AID 2283279). The method in brief: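 Radioligand displacement on human NTSR1 protein from CHO cells, cell-free, 1 h, filter-based scintillation counting. Primary screen at 25 uM in duplicate; hits rerun in concentration-response up to 50 uM.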

Assay [12] addresses guinea pig Bradykinin Receptor B2 (BK2), BDKRB2 (gene 100135486) (UniProt O70526). In words: NVS_GPCR_gBK2: NovaScreen (NVS) G Protein-Coupled Receptor Assay for guinea pig Bradykinin Receptor B2 (BK2) (AID 2283292). The method in brief: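 Radioligand displacement on guinea pig ileum membranes for 1 h, read by filter-based scintillation counting; loss of signal relative to DMSO. Compounds were screened in duplicate at 25 uM, and those passing the threshold were retested in concentration-response up to 50 uM.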

Assay [13] deals with mouse Cholecystokinin, CCK2 Receptor (CCKB), Cckbr (gene 12426) (UniProt P56481). In words: NVS_GPCR_mCKKBCentral: NovaScreen (NVS) G Protein-Coupled Receptor Assay for mouse Cholecystokinin, CCK2 Receptor (CCKB) (AID 2283293). The method in brief: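 Radioligand displacement binding on mouse forebrain membranes, 2 h exposure, filter-based scintillation counting. Primary screen in duplicate at 25 uM; actives (e.g. ≥30% inhibition) retested in concentration-response up to 50 uM; loss of binding signal relative to DMSO.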

For assay [14], the target named is guinea pig Serotonin, 5-Hydroxytryptamine Receptor 4 (5HT4), HTR4 (gene 100135548) (UniProt O70528). In words: NVS_GPCR_g5HT4: NovaScreen (NVS) G Protein-Coupled Receptor Assay for guinea pig Serotonin, 5-Hydroxytryptamine Receptor 4 (5HT4) (AID 2283294). In a few lines: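 Guinea pig striatal membranes; radioligand competitive displacement, filtration and scintillation counting after 1 h. Primary screen in duplicate at 25 uM; actives then tested in concentration series; loss of binding signal fitted relative to DMSO.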

The subject of assay [15] is rat Adrenergic, Alpha 1B Receptor (Adra1B), gene 24173. In words: NVS_GPCR_rAdra1B: NovaScreen (NVS) G Protein-Coupled Receptor Assay for rat Adrenergic, Alpha 1B Receptor (Adra1B) (AID 2283297). The method in brief:
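Rat liver membranes, radioligand displacement with filter-based scintillation detection, 1 h incubation. Primary screen in duplicate at 25 uM; actives retested in concentration series; activity relative to DMSO.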

Assay [16] addresses human Opioid Receptor Delta 1 (Opiate D1), OPRD1 (gene 4985) (UniProt P41143). In words: NVS_GPCR_hOpiate_D1: NovaScreen (NVS) G Protein-Coupled Receptor Assay for human Opioid Receptor Delta 1 (Opiate D1) (AID 2283280). In a few lines:
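Radioligand displacement on membranes from CHO cells expressing the receptor, read by filter scintillation counting 1 h after dosing. Duplicate single-point screen at 25 uM, then concentration series for actives; loss of signal versus DMSO.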

For assay [17], the target named is human Orphanin, Opioid Related Nociceptin Receptor 1 (ORL1), OPRL1 (gene 4987) (UniProt P41146). In words: NVS_GPCR_hORL1: NovaScreen (NVS) G Protein-Coupled Receptor Assay for human Orphanin, Opioid Related Nociceptin Receptor 1 (ORL1) (AID 2283283). In a few lines:
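Filter-based radioligand displacement with receptor extracted from HEK293 cells, read 1 hour after dosing by scintillation counting. Duplicate single-point screen at 25 uM; qualifying chemicals then run in concentration-response to 50 uM, analysed relative to DMSO.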

human Opioid Receptor Mu (Opiate Mu), OPRM1 (gene 4988), sequence (P35372 whole entry, looked up): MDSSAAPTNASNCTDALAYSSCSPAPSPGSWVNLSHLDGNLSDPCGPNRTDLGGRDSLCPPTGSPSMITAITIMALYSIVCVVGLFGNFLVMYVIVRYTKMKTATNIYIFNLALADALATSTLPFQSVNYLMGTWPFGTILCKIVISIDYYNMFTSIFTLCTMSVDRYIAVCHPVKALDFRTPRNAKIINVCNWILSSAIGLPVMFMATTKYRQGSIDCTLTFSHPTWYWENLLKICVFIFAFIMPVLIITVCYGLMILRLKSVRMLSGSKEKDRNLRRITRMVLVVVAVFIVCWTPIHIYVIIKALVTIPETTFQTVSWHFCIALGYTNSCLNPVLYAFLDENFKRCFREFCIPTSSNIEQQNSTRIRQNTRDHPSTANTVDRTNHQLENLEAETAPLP
rat Serotonin, 5-Hydroxytryptamine Receptor 1 (5HT1), Non-Selective Binding, Htr1a (gene 24473), sequence (P19327 whole entry, looked up): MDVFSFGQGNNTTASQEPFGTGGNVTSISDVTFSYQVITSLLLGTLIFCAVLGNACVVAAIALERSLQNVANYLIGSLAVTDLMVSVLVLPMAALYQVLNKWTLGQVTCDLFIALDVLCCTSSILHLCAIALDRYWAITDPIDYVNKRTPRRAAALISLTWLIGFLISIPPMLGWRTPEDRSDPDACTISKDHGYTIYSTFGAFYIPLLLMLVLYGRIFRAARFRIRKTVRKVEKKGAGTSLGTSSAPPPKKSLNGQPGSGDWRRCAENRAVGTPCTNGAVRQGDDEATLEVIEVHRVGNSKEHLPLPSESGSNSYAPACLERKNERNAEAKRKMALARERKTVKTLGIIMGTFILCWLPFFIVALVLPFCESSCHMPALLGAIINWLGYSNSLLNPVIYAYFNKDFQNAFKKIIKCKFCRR
guinea pig Serotonin, 5-Hydroxytryptamine Receptor 4 (5HT4), HTR4 (gene 100135548), sequence (O70528 whole entry, looked up): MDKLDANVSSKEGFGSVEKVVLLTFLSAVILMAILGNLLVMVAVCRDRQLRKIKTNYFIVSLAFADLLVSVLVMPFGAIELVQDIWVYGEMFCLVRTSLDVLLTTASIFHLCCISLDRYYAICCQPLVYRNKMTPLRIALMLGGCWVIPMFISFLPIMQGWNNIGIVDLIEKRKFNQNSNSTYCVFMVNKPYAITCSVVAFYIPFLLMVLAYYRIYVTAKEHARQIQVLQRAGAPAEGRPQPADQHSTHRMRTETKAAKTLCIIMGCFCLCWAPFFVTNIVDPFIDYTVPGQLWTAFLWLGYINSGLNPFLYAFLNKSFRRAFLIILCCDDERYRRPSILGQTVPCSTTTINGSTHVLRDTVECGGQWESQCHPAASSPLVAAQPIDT
rat Adrenergic, Alpha 1A Receptor (Adra1A), Adra1a (gene 29412), sequence (P43140 whole entry, looked up): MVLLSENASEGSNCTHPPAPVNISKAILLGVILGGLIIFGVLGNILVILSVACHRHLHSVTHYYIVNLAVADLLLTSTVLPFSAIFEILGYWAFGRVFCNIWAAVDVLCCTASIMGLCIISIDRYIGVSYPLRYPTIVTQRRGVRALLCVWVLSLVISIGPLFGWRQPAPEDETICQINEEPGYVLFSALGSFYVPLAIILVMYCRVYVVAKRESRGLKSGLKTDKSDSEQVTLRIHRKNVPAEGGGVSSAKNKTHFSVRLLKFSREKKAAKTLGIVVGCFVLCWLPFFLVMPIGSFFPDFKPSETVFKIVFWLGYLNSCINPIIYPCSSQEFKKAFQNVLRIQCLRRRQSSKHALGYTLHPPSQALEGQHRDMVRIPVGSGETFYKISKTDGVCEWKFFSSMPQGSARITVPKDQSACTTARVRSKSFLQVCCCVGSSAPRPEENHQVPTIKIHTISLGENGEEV
human Thromboxane A2 Receptor (TXA2), TBXA2R (gene 6915), sequence (P21731 whole entry, looked up): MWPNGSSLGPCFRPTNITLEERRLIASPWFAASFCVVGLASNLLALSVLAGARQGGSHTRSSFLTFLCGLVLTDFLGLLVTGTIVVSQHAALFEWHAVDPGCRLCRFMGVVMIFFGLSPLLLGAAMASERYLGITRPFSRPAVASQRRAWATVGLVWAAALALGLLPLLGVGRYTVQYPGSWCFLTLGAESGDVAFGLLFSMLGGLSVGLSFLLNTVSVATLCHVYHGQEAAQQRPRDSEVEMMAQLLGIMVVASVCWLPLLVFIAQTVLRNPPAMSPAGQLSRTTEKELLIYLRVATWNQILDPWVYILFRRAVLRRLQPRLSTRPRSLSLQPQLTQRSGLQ
human Neurokinin, NK2 Receptor, TACR2 (gene 6865), sequence (P21452 whole entry, looked up): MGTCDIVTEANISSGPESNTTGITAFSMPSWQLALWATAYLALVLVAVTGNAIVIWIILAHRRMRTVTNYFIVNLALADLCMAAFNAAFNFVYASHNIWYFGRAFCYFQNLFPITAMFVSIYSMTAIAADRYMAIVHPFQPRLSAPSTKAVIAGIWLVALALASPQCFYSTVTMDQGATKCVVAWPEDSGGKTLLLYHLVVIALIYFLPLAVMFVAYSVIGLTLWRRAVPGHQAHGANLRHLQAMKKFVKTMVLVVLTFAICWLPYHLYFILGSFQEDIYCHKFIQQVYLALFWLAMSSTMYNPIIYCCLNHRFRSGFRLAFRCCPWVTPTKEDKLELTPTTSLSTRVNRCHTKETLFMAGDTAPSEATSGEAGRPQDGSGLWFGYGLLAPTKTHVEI
rat Adrenergic, Alpha 1, Non-selective Receptor (Adra1), Adra1a (gene 29412), sequence (P43140 whole entry, looked up): as the sequence (P43140 whole entry, looked up) above
human Neuropeptide Receptor Y1 (NPY1), NPY1R (gene 4886), sequence (P25929 whole entry, looked up): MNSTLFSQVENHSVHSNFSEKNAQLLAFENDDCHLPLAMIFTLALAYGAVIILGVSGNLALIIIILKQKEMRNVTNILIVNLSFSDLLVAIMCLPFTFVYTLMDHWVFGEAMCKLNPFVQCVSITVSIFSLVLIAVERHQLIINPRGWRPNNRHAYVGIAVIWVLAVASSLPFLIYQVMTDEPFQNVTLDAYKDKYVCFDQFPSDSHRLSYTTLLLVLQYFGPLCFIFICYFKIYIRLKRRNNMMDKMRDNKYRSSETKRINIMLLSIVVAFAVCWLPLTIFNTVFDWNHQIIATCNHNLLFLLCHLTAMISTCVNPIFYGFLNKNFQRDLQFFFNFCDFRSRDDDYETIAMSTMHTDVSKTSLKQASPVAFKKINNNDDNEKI
human Orphanin, Opioid Related Nociceptin Receptor 1 (ORL1), OPRL1 (gene 4987), sequence (P41146 whole entry, looked up): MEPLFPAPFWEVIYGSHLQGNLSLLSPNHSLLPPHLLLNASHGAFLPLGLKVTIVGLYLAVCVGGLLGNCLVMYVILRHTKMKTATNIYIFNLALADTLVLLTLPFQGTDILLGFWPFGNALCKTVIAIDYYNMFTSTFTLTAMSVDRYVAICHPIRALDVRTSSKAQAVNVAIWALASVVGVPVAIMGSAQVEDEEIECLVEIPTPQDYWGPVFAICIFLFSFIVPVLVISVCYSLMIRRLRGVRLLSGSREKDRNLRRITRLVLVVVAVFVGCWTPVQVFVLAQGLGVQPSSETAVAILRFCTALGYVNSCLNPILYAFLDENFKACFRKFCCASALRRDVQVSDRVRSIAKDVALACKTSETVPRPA
guinea pig Bradykinin Receptor B2 (BK2), BDKRB2 (gene 100135486), sequence (O70526 whole entry, looked up): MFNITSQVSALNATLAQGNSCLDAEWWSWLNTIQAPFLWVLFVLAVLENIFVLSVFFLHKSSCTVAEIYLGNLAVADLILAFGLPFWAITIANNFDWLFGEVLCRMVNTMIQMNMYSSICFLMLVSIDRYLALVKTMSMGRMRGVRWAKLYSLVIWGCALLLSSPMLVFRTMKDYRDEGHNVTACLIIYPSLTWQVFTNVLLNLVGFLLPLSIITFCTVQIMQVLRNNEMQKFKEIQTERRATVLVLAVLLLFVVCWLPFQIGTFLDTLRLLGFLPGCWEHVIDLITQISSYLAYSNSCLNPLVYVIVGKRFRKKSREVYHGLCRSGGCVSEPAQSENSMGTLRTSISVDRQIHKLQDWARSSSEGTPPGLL
human Opioid Receptor Delta 1 (Opiate D1), OPRD1 (gene 4985), sequence (P41143 whole entry, looked up): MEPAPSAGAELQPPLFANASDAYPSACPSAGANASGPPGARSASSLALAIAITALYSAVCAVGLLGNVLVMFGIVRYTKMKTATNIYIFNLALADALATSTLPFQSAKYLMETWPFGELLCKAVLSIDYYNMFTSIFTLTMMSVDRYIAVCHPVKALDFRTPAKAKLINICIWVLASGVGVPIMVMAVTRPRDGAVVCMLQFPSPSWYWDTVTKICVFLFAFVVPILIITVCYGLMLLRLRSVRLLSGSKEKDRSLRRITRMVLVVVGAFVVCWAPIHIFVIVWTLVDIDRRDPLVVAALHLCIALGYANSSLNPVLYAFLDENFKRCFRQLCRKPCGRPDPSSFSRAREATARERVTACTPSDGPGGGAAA
rat Serotonin, 5-Hydroxytryptamine Receptor (5HT), Non-Selective Binding, Htr1a (gene 24473), sequence (P19327 whole entry, looked up): as the sequence (P19327 whole entry, looked up) above

Consider `COc1cc2c(c(OC)c1OC)-c1ccc(OC)c(=O)cc1[C@@H](NC(C)=O)CC2`, for which the AC50 in assay [1] is 17.1 µM (active).
For the compound `NNC(=O)c1ccncc1`, the AC50 in assay [2] is 2.18 µM (active).
In the case of `CCCCCCCCCCCCCCO`, the compound was classed as inactive in assay [3].
With `CCc1ccc(O)c(C(C)(C)C)c1`, the call in assay [4] and in assay [5] was inactive.
For `CCn1nc(C)c2c1C(=O)NCC(c1ccc(O)cc1)=N2`, the call in [6], in assay [2], in [8], in assay [9], in [3] and in assay [10] was inactive. Besides, the compound was classed as inactive in assay [5]. The AC50 in assay [7] is 14.4 µM (active).
On to `CCCCCCCCN(C)C`, for which the AC50 in assay [11] was 16.7 µM (active).
For the compound `CCCCCCCCCC`, the result in assay [6], in assay [2], in assay [1], in assay [9], in assay [3] and in assay [12] was inactive. The result in assay [13], in assay [14] and in [15] was inactive.
As for `O=S(=O)(O)c1ccc(N=Nc2c(O)ccc3cc(S(=O)(=O)O)ccc23)cc1`, the concentration at half-maximal activity (AC50) in assay [8] was 12.4 µM (active); in assay [14], 35.6 µM (active). Besides, the compound was called inactive in [4].
In the case of `CC[C@H](C)C(=O)O[C@H]1C[C@H](O)C=C2C=C[C@H](C)[C@H](CC[C@@H](O)C[C@@H](O)CC(=O)O)[C@H]21`, the compound was called inactive in [7].
For the compound `O=C(O)c1cccc(C[C@@H]2COc3ccc(OCc4nc5cc(F)ccc5s4)cc3[C@@H]2O)c1`, the result in assay [14] was inactive.
Still for that read-out and setting: the value for `C[C@@H](Oc1ccc(CNC(=O)c2cccnc2Oc2ccc3c(c2)OCO3)c(F)c1)C(=O)O` was “inactive”.
Take `O=C(O)c1ccc2c(c1)nc(C(=O)NC1CCN(C3CC3)CC1)n2Cc1cc(-c2ccc(Cl)s2)on1`: the compound was classed as inactive in [16] and in assay [8].
Consider `Cc1cccc(O)c1C`, for which the call in assay [7] was inactive.
Consider `C=CN1CCCC1=O`, for which, in [3], the result was inactive.
`CCCCCCCC1CCC(=O)O1` (stereo not drawn): the call in assay [8] and in assay [5] was inactive.
Turning to `COCc1nnc(-c2ccc[n+]([O-])c2)n1-c1c(Cl)c(Cl)cc2[nH]c(=O)c(=O)[nH]c12`, the result in [9] was inactive.
Consider `OCCOCCOCCO`, for which the compound was called inactive in assay [17].
In the case of `C=CCc1cc(S(=O)(=O)c2ccc(O)c(CC=C)c2)ccc1O`, the AC50 was 20.6 µM (active) in assay [2]; 15.5 µM (active) in [16]; 6.66 µM (active) in [7]; 20 µM (active) in assay [1]; 7.68 µM (active) in assay [9]; 4.83 µM (active) in assay [3]. Further, in [14], the AC50 is 10 µM (active). Further, the result in assay [17] and in assay [15] was inactive.
Turning to `CNC(C)=O`, the compound was classed as inactive in assay [12].
Turning to `Cc1ccc(S(=O)(=O)NC(=O)NN2CCCCCC2)cc1`, the compound was called inactive in assay [14].
